Test [1] can be described thus: inhibitors of TNFa-induced NFkB p65 translocation, primary screen, imaging, HUVEC, MLSMR starter and 10KST1 sets (AID 438;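 active means inhibition above 20% together with a positive visual image hit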;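 further: compound added about 3h40 before a 20 min TNFalpha stimulation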;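 on inhibition: signal is the nuclear over cytoplasmic p65 intensity ratio per well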). The following applies: HUVEC TNFa-induced p65 nuclear translocation; cell count: measured here: nuclei count (cytotoxicity indicator), at 2.08 µM; inhibition: at 2 µM, stronger effect = higher value, 0% TNFa-plus-vehicle, 100% no-TNFa wells.
The nature of test [2]: inhibitors of mutant huntingtin aggregation, primary screen, imaging, exon1htt(103Q)mCFP cells, high-content imaging (AID 483;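 active means visual image review flags a hit and inhibition of aggregation exceeds 20%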;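 further: compound exposure lasted 3 days before fixation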;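 on nuclei count: percent of the per-plate median nuclei count of sample wells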). The following applies: exon1htt(103Q)mCFP cell line, aggregate imaging, at 2 µM; inhibition of aggregation: stronger effect = higher value; nuclei count: measured here: cell count, toxicity.
Test [3] is described as follows: inhibitors of E-selectin induction by TNFa, primary screen, imaging, HUVEC, immunofluorescence, MLSMR starter and 10KST1 sets (AID 487;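 active means visually confirmed hit in the image check and inhibition above 20%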;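 on inhibition: signal is fraction of cell area covered by stained E-selectin grains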;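 on nuclei count: 100% = median nuclei count of all wells on the same plate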). The following applies: HUVEC TNFalpha-induced E-selectin immunofluorescence imaging, at 2 µM; inhibition: stronger effect = higher value; nuclei count: measured here: cell number, toxicity.
The target of test [4] is Voltage-gated potassium channel subunit beta-2 (Rattus norvegicus) (UniProt P62483). Nature of the test: KvBeta enzyme negative modulators, primary screen, biochemical, NADPH fluorescence (AID 622;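 active means fluorescence slope higher than the sample average by over 3 SD, cut at about -0.22 in these data, passing the limit was not always enough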;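 further: slope of raw intensity against log time taken from 70 to 1610 s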). The following applies: recombinant KvBeta, 4-cyanobenzaldehyde reduction, at 10 µM, stronger effect = higher value.
For test [5] the target is unchanged. In words: KvBeta positive modulators, primary screen, biochemical, NADPH fluorescence (AID 623;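 active means NADPH fluorescence slope more negative than the mean of all samples by about 3 SD, 99.7% confidence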;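 further: fluorescence intensity change per second fitted from 20 to 320 s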). The settings on record: Recombinant KvBeta, NADPH fluorescence decrease slope, 10 min; at 10 µM; stronger effect = lower value.
Test [6] concerns the target Alpha-2C adrenergic receptor (Homo sapiens) (UniProt P18825). In words: modulators of alpha2C/GIRK thallium flux, primary screen, cell-based, HEK293 alpha2C/GIRK1/2 (AID 624;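 active means fluorescence slope after compound addition differing from the mean of all screened samples at 99.7% confidence, in either direction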;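 further: slope of fluorescence ratio to pre-addition baseline per second over 15 to 24 s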). The settings on record: thallium flux BTC fluorescence, at 10 µM, actives lie on both sides.
A short description of test [7]: inhibitors of Sendai virus-induced IRF3 signaling, primary screen, TLR/RLR signaling modifier project, cell-based, Sendai virus stimulus, luciferase, 10K MLSCN set (AID 602276;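 active means inhibition at or above 50% at 10 µM; inactive means inhibition below 50%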;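 further: firefly luciferase from ISG56 promoter only with Renilla not read in this screen; 0% = Sendai virus plus DMSO and 100% = medium plus DMSO without virus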). The settings on record: HEK293 RL24 IRF3 luciferase reporter, at 10 µM, stronger effect = higher value.
Test [8] in a line: inhibitors of poly I:C-induced TLR3 signaling, primary screen, cell-based, poly I:C stimulus, luciferase, 10K MLSCN set (AID 602277). The settings on record: HEK293-TLR3 RL24 IRF3 luciferase reporter, at 10 µM, stronger effect = higher value. Background: A reporter such as luciferase makes a cellular process visible.

This is an account of results in PubChem BioAssay.

Activity calls are given as the source filed them.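 How the source made its calls, unless noted: active means inhibition of the reporter signal at or above 50%; inactive means inhibition below 50%.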

What is called inhibition is the relative decrease from the control value, in per cent.

Sequence of Alpha-2C adrenergic receptor (Homo sapiens) (P18825 whole entry, looked up): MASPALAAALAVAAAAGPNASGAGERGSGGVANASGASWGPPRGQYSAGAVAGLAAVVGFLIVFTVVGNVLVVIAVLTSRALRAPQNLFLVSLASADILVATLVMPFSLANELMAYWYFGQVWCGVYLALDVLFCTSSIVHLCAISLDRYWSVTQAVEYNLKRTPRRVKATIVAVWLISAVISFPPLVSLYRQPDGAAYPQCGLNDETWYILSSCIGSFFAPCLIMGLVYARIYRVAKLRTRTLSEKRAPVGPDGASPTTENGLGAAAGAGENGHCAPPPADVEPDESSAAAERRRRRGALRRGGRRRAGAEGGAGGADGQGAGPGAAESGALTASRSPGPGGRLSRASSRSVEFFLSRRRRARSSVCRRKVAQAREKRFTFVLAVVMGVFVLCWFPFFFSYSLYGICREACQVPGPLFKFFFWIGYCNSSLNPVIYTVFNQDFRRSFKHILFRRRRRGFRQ
Sequence of Voltage-gated potassium channel subunit beta-2 (Rattus norvegicus) (P62483 whole entry, looked up): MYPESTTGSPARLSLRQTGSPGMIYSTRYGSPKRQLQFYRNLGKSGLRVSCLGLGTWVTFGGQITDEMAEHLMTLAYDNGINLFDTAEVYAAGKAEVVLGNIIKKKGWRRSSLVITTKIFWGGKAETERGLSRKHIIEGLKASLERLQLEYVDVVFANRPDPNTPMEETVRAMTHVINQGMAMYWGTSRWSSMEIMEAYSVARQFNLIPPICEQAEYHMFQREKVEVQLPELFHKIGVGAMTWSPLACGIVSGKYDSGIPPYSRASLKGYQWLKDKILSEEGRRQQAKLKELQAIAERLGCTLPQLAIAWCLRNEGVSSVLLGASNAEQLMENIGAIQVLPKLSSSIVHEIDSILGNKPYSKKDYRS

`O=C(c1ccco1)N1CCN(S(=O)(=O)c2ccc3c(c2)CCN3C(=O)C2CCC2)CC1`: in test [1], the cell count is 600. Moreover, the inhibition in test [1] is 1.2% (inactive); in test [3] it was -53.2% (inactive); in test [7] it was -18.7% (inactive); in test [8] it was -87.3% (inactive). Also, the inhibition of aggregation in test [2] is 22.2% (inactive). Further, the nuclei count in test [2] was 97%; in test [3], 115%. Further, the fluorescence slope in test [4] is -0.425 (inactive). Also, the NADPH fluorescence slope in test [5] is -3.6e-06 (inactive). Further, the slope in test [6] was 0.00394 (inactive).

As for `Cc1cc(C(=O)Nc2ccccc2C#N)n(-c2ccccc2)n1`, the cell count in test [1] is 763. Moreover, the inhibition in test [1] is 7.7% (inactive); in test [3], 27.3% (inactive); in test [7] it was -2.18% (inactive); in test [8], 20.7% (inactive). For the same compound, the inhibition of aggregation in test [2] is 19.6% (inactive). The results for the nuclei count in test [2] and in test [3] were 88.3% and 108%, respectively. For the same compound, the fluorescence slope in test [4] is -0.556 (inactive). Further, the NADPH fluorescence slope in test [5] was 2.9e-05 (inactive). Further, the slope in test [6] is 0.00747 (inactive).

With `Cc1nc2ccc(CCO)cc2s1`, the cell count in test [1] came to 419. Further, the inhibition in test [1] is 8% (inactive); in test [3], -162% (inactive); in test [7], 5.43% (inactive); in test [8] it was 4.05% (inactive). Further, the inhibition of aggregation in test [2] is 2.9% (inactive). Besides, the nuclei count was 93.2% in test [2] and 112% in test [3]. In addition, in test [4], the fluorescence slope was -0.652 (inactive). Also, the NADPH fluorescence slope in test [5] was 3.1e-05 (inactive). In addition, in test [6], the slope was 0.00546 (inactive).

On to `Cn1c(=O)c(=O)n(C)c2cc(S(=O)(=O)CCC(=O)N3CCOCC3)ccc21`, for which, in test [1], the cell count was 773. Besides, the inhibition in test [1] was 0.9% (inactive); in test [3] it was -79.8% (inactive); in test [7], 8.53% (inactive); in test [8], 5.94% (inactive). Also, the inhibition of aggregation in test [2] was 22.5% (inactive). Also, the values for the nuclei count in test [2] and in test [3] were 93% and 113%, respectively. In addition, the fluorescence slope in test [4] is -0.569 (inactive). Further, the NADPH fluorescence slope in test [5] is -1.9e-06 (inactive). Further, in test [6], the slope was 0.00791 (inactive).

For `O=C(O)CC1=C(O)C(=O)N(c2ccccc2)C1c1ccccc1` (centres undefined), in test [1], the cell count was 405. For the same compound, the inhibition in test [1] was 1.1% (inactive); in test [3], -61.5% (inactive); in test [7] it was 4.01% (inactive); in test [8] it was 29.8% (inactive). In addition, in test [2], the inhibition of aggregation is 6.7% (inactive). Also, the nuclei count in test [2] stood at 111%; in test [3], 117%. Also, the fluorescence slope in test [4] is -0.391 (inactive). In addition, in test [5], the NADPH fluorescence slope was -4e-05 (inactive). Also, in test [6], the slope is 0.00537 (inactive).

As for `CC(=O)NC(CCS(C)(=O)=O)C(=O)Nc1cccc(C)c1C` (centres undefined), the cell count in test [1] was found to be 576. The inhibition is 4.3% (inactive) in test [1], -6.3% (inactive) in test [3], 17.7% (inactive) in test [7] and 38.7% (inactive) in test [8]. For the same compound, in test [2], the inhibition of aggregation was 0.4% (inactive). The nuclei count in test [2] came out at 110%; in test [3], 117%. For the same compound, the fluorescence slope in test [4] is -0.542 (inactive). Moreover, in test [5], the NADPH fluorescence slope was -7e-05 (inactive). The slope in test [6] was 0.00627 (inactive).

Take `COc1ccc(CCNC(=O)C2CCN(S(=O)(=O)c3cc(OC)ccc3OC)CC2)cc1`: in test [1], the cell count stood at 269. For the same compound, the inhibition was -5.3% (inactive) in test [1], -26.1% (inactive) in test [3], 14.7% (inactive) in test [7] and 31.4% (inactive) in test [8]. Further, the inhibition of aggregation in test [2] was 3% (inactive). In addition, the values for the nuclei count in test [2] and in test [3] were 93.2% and 98.3%, respectively. In addition, in test [4], the fluorescence slope is -0.39 (inactive). In test [5], the NADPH fluorescence slope is -6.1e-05 (inactive). Further, the slope in test [6] was 0.00597 (inactive).

As for `COc1cccc(CNC(=O)CCS(=O)(=O)c2cccc3nsnc23)c1`, the cell count in test [1] came to 667. The inhibition in test [1] was -6.5% (inactive); in test [3], 8.1% (inactive); in test [7] it was 13.8% (inactive); in test [8], 24.3% (inactive). The inhibition of aggregation in test [2] is -34.5% (inactive). Further, the nuclei count in test [2] came out at 112%; in test [3] it was 109%. In addition, the fluorescence slope in test [4] is -0.513 (inactive). In test [5], the NADPH fluorescence slope is -3.9e-05 (inactive). In test [6], the slope was 0.00504 (inactive).

Take `COCCOC(=O)c1[nH]c2c(c1C)C(=O)CC(c1ccc(N(C)C)cc1)C2` (centres undefined): in test [1], the cell count was found to be 342. Further, the inhibition in test [1] is -4.6% (inactive); in test [3], 21.3% (inactive); in test [7], -15.6% (inactive); in test [8], -26.9% (inactive). The inhibition of aggregation in test [2] was -19% (inactive). Also, the nuclei count in test [2] came out at 105%; in test [3], 83.3%. In test [4], the fluorescence slope is -0.534 (inactive). Also, the NADPH fluorescence slope in test [5] is 1.4e-05 (inactive). Moreover, the slope in test [6] was 0.00456 (inactive).

For the compound `CCCC(=O)N1CC(=O)Nc2ccc(C)cc2C1c1ccc(F)cc1` (centres undefined), the cell count in test [1] came out at 698. Also, the inhibition is -9.1% (inactive) in test [1], -21.3% (inactive) in test [3], 3.95% (inactive) in test [7] and 24.9% (inactive) in test [8]. The inhibition of aggregation in test [2] is 7.9% (inactive). The nuclei count in test [2] amounted to 103%; in test [3], 111%. The fluorescence slope in test [4] is -0.513 (inactive). Moreover, the NADPH fluorescence slope in test [5] was -3e-05 (inactive). In addition, the slope in test [6] is 0.00518 (inactive).

`CCn1nnc(NC(=O)c2ccc(-c3ccc(Cl)cc3)o2)n1`: in test [1], the cell count is 391. The inhibition was -6.7% (inactive) in test [1], -101% (inactive) in test [3], -111% (inactive) in test [7] and -103% (inactive) in test [8]. Moreover, in test [2], the inhibition of aggregation was -20% (inactive). The nuclei count turned out to be 129% in test [2] and 208% in test [3]. Besides, the fluorescence slope in test [4] was -0.488 (inactive). Also, the NADPH fluorescence slope in test [5] is -7.1e-05 (inactive). Also, the slope in test [6] was 0.00611 (inactive).

Take `S=c1[nH]nc(-c2ccco2)n1-c1cccc2ccccc12`: the cell count in test [1] was 390. Moreover, the inhibition in test [1] is 1.5% (inactive); in test [3], -181% (inactive); in test [7], -23.7% (inactive); in test [8], -8.5% (inactive). Also, the inhibition of aggregation in test [2] was -1.8% (inactive). In addition, the nuclei count in test [2] came to 111%; in test [3], 104%. The fluorescence slope in test [4] was -0.526 (inactive). In addition, in test [5], the NADPH fluorescence slope was 3.2e-05 (inactive). Further, the slope in test [6] was 0.00555 (inactive).

With `COc1ccc(NC(=O)c2cc(C)on2)cc1OC`, the cell count in test [1] was 377. The inhibition in test [1] is 3.7% (inactive); in test [3] it was 22.1% (inactive); in test [7], 6.93% (inactive); in test [8], -8.62% (inactive). Further, in test [2], the inhibition of aggregation was -26.4% (inactive). The figures for the nuclei count in test [2] and in test [3] were 111% and 106%, respectively. Further, the fluorescence slope in test [4] is -0.624 (inactive). Besides, the NADPH fluorescence slope in test [5] is -3.2e-06 (inactive). Also, in test [6], the slope was 0.00386 (inactive).

For `CC1=C(C(N)=O)C(c2ccccn2)n2nc(SCc3ccccc3)nc2N1` (centres undefined), the cell count in test [1] turned out to be 624. Moreover, the inhibition in test [1] is 3.8% (inactive); in test [3] it was 43.5% (inactive); in test [7] it was -8.46% (inactive); in test [8], 0.00265% (inactive). Besides, in test [2], the inhibition of aggregation is 3.9% (inactive). The results for the nuclei count in test [2] and in test [3] were 93% and 86.4%, respectively. Besides, the fluorescence slope in test [4] was -0.316 (inactive). The NADPH fluorescence slope in test [5] was -8.8e-05 (inactive). Besides, the slope in test [6] is 0.0057 (inactive).
